According to PubChem BioAssay (NCI):
The panel holds about 83,000 compounds, 20% with a hit somewhere; the sample as a whole holds those more often.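 Method: cells in 96-well plates; compound added at one concentration; 48 h incubation; percent growth measured; values under 10 scored active.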 Values without a mark were called inactive. The source made the active and inactive calls.

Tests used:
Assay in all cases: NCI-60 one-dose screen, 48 h (100 = growth as untreated, 0 = no growth, -100 = all killed)
Settings in all cases: 10 µM
NCI-H23 lung = tested on: NCI-H23 lung
NCI-H226 lung = tested on: NCI-H226 lung
NCI-H322M lung = tested on: NCI-H322M lung
HOP-62 NSCLC = tested on: HOP-62 NSCLC
NCI-H460 lung = tested on: NCI-H460 lung
HOP-92 NSCLC = tested on: HOP-92 NSCLC
A549/ATCC NSCLC = tested on: A549/ATCC NSCLC
786-0 renal = tested on: 786-0 renal
COLO 205 colon = tested on: COLO 205 colon
NCI-H522 lung = tested on: NCI-H522 lung

Structure (SMILES) | growth (NCI-H23 lung) | growth (NCI-H226 lung) | growth (NCI-H322M lung) | growth (HOP-62 NSCLC) | growth (NCI-H460 lung) | growth (HOP-92 NSCLC) | growth (A549/ATCC NSCLC) | growth (786-0 renal) | growth (COLO 205 colon) | growth (NCI-H522 lung)
O=C(NO)c1ccc(Cn2ccc3c(Nc4ccccc4)ncnc32)cc1 | -87.2% (active) | 32% | 42.7% | 14.4% | 13.1% | -16.3% (active) | 25.3% | 31% | -84.9% (active) | 
CN1CCN(c2ccc(Nc3nc(NCCCNC(=O)c4ccc(F)cc4)c4sccc4n3)cc2)CC1 | 74.8% | 81.2% | 79.9% | 92.5% | 62.5% | 56.8% | 56.3% | -4.91% (active) | 90.3% | 
Nc1nc(Nc2ccccc2)nn1Cc1c(Cl)cccc1Cl | 34.1% | 30.4% | 51.8% | 60.6% | 24.8% | -17.4% (active) | 43.1% | 27.8% | 33.2% | 
CN1CCN(Cc2ccc(C(=O)Nc3cccc(Nc4ccc5cc(O)ccc5n4)c3)cc2C(F)(F)F)CC1 | -66% (active) | 26.5% | -28.9% (active) | -66.5% (active) | -74.6% (active) | -46.2% (active) | -11.5% (active) | -47% (active) | -85.4% (active) | 
COc1cc2c(cc1OC)CN(CCCCOc1cc(O)c3c(=O)cc(-c4ccccc4)oc3c1)CC2 | 67.2% | 63.5% | 92.5% | 80.7% | 49.6% | 64.2% | 67.7% | 23.9% | -43.8% (active) | 
O=C(c1ccc(Cl)cc1)C1[C@H](c2ccc(Br)cc2)[C@@H](c2ccccc2)NC12C(=O)Nc1ccc(Br)cc12 (some centres undefined) | -92.7% (active) | -90.5% (active) | -59.3% (active) | -80.3% (active) | -62.5% (active) | -72.7% (active) | -51.5% (active) | -80.4% (active) | -88.2% (active) | 
CCCCOc1ccc(Nc2nc3ccccc3nc2Nc2ccc(OCCCC)cc2)cc1 | 82.6% | 96.6% | 106% | 98.9% | 60.1% | 97.4% | 89.4% | 72.1% | 116% | 
COc1ccc(-c2cc(C(=O)N=Nc3c(O)[nH]c4ccccc34)c3ccccc3n2)cc1 | -36.4% (active) | -36% (active) | 6.23% (active) | -42.7% (active) | -70.4% (active) | -46.5% (active) | -37.4% (active) | -40.9% (active) | -5.77% (active) | 
COc1cccc(C(N)=Nc2ccc(OCCCCCCn3cncn3)cc2)c1 | 21.1% |  | 60.5% | 20.7% | 28.1% | 79.3% |  | 40.9% |  | -2.45% (active)
CC(C)C1=C[C@@]23CC[C@@H]4[C@](C)(CCC[C@]4(C)C(=O)NCc4ccccc4)[C@H]2C[C@@H]1[C@H]1C(=O)CCC(=O)[C@H]13 | 59% | 40.7% | 93.4% | 94.4% | 84.5% | 68.9% | 81.6% | 87.2% | 103% | 
O=C(/C=C/Nc1ccc(F)cc1F)c1ccc2c(c1)Nc1ccccc1S2 | 70.3% | 53.2% | 89.3% | 78.5% | 55.4% | 85.5% | 81% | 88.1% | 80.6% | 
COc1ccc(C2NC(=S)NC(C)=C2C(=O)OC(C)C)cc1OC (centres undefined) | 111% | 94.8% | 96.8% | 103% | 114% | 101% | 114% | 93.2% | 140% | 
CNC(=O)c1cc(-c2ccc(NC(=O)Nc3ccc(C)cc3)cc2)nc2cccnc12 | 101% | 61.4% | 96.6% | 90.6% | 105% | 64.6% | 98.1% | 104% | 115% | 
COc1ccc(C(=O)CSc2nnc(-c3c[nH]c4ccccc34)n2-c2ccccc2)cc1 | 56.5% | 0.0587% (active) | 58.3% | 8.82% (active) | 65.5% | 7.9% (active) | 74% | 45.2% | 84.8% | 
